Reference: PubChem BioAssay (Tox21)
Several values for one entry are separate records, joined by “and”; a condition that tells them apart may be missing. Equal entries are not always repeated. Records with an inconclusive call do not appear. Activity calls are given as the source filed them. Unless noted, calls follow the shape of the dose curve; as a rule, active = well fitted curve in the direction sought with a large enough effect in the repeat runs; inconclusive = weak or mixed curves; inactive = no such curve, though single readings can be large; an effect the other way counts as inactive or inconclusive.

How the values were obtained:
[1] = qHTS assay for identifying genotoxic compounds that show differential cytotoxicity against isogenic chicken DT40 cell lines with known DNA damage response pathways - wild type cell line (AID 743012); also: nearly all actives have a fitted effect of over 60% in size; also: potency is read from the fitted curve at half-maximal effect
Outline: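 Wild type DT40, 300 cells/well, ~0.5 h settle at 37 C/5% CO2; compounds in DMSO added by pintool; 40 h at 37 C/5% CO2; CellTiter-Glo, 30 min RT; luminescence.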

[2] = qHTS assay for identifying genotoxic compounds that show differential cytotoxicity against isogenic chicken DT40 cell lines with known DNA damage response pathways - Rev3 mutant cell line (AID 743014); also: nearly all actives have a fitted effect of over 55% in size; also: potency is read from the fitted curve at half-maximal effect
[3] = qHTS assay for identifying genotoxic compounds that show differential cytotoxicity against isogenic chicken DT40 cell lines with known DNA damage response pathways - Rad54/Ku70 mutant cell line (AID 743015); also: nearly all actives have a fitted effect of over 60% in size; also: potency is read from the fitted curve at half-maximal effect
[4] = qHTS assay to identify small molecule antagonists of the androgen receptor (AR) signaling pathway - cell viability counter screen (AID 743033; also: nearly all actives have a fitted effect of over 45% in size)
[5] = qHTS assay to identify small molecule antagonists of the androgen receptor (AR) signaling pathway using the MDA cell line - cell viability counter screen (AID 743041; also: nearly all actives have a fitted effect of over 45% in size)
Outline: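 Same-well cytotoxicity was assessed by CellTiter-Fluor in MDA-kb2 AR-luc cells after 16 h of compound treatment under R1881 agonism.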

[6] = qHTS assay to identify small molecule antagonists of the thyroid receptor (TR) signaling pathway - cell viability counter screen (AID 743064); also: nearly all actives have a fitted effect of over 50% in size
Outline: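 Same-well viability check: GH3.TRE-Luc cells stimulated with 1 nM T3 alongside test compound for 23.5 h, followed by CellTiter-Fluor fluorescence.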

[7] = qHTS assay to identify small molecule antagonists of the estrogen receptor alpha (ER-alpha) signaling pathway - cell viability counter screen (AID 743074; calls by dose curve;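 also: HEK293 cells carrying ER-alpha-UAS-bla reporter stimulated with 17beta-estradiol; nearly all actives have a fitted effect of over 45% in size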)
[8] = target: Estrogen receptor (Homo sapiens) (UniProt P03372); assay: qHTS assay to identify small molecule agonists of the estrogen receptor alpha (ER-alpha) signaling pathway (AID 743075; calls by dose curve;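 also: HEK293 GripTite cells with ER-alpha and UAS-driven beta-lactamase reporter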)
[9] = qHTS assay to identify small molecule antagonists of the estrogen receptor alpha (ER-alpha) signaling pathway using the BG1 cell line - cell viability counter screen (AID 743081);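 also: compound given together with 17beta-estradiol as the ER stimulus; series mostly up to about 70 µM; nearly all actives have a fitted effect of over 45% in size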
Aromatase (Homo sapiens) = Aromatase (Homo sapiens) (UniProt P11511); assay: qHTS assay to identify aromatase inhibitors (AID 743083); also: series mostly up to about 70 µM; nearly all actives have a fitted effect of over 55% in size
[10] = qHTS assay to identify aromatase inhibitors - cell viability counter screen (AID 743084);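 also: cells stimulated with testosterone during compound exposure; nearly all actives have a fitted effect of over 55% in size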
[11] = qHTS assay to identify small molecule antagonists of the thyroid receptor (TR) signaling pathway (AID 743065); also: series mostly up to about 70 µM; nearly all actives have a fitted effect of over 55% in size
Outline: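 GH3.TRE-Luc rat pituitary cells (two TREs driving luciferase) were dosed with compound, then stimulated with 1 nM T3 (final) for 23.5 h at 37 C. ONE-Glo luminescence was the read-out, with CellTiter-Fluor fluorescence as the cytotoxicity counter-screen.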

[12] = system: thyroid hormone receptor (rat, GH3 cells); assay: qHTS assay to identify small molecule agonists of the thyroid receptor (TR) signaling pathway (AID 743066; calls by dose curve)
[13] = target: Estrogen receptor (Homo sapiens) (UniProt P03372); assay: qHTS assay to identify small molecule antagonists of the estrogen receptor alpha (ER-alpha) signaling pathway (AID 743069; active = well fitted curve in the direction sought with a large enough effect in the signal ratio in the repeat runs, not every such curve was filed as active; the % refers to the signal ratio)
Outline: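 Reporter cells (ER-alpha-bla, HEK293 background) are conditioned overnight in stripped-serum medium (2% charcoal-stripped FBS). Compound and 17beta-estradiol exposure runs 18 hr at 37C, 5% CO2.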

[14] = target: Estrogen receptor (Homo sapiens) (UniProt P03372); assay: qHTS assay to identify small molecule agonists of the estrogen receptor alpha (ER-alpha) signaling pathway using the BG1 cell line (AID 743079); also: nearly all actives have a fitted effect of over 20% in size
[15] = qHTS assay to identify small molecule antagonists of the estrogen receptor alpha (ER-alpha) signaling pathway using the BG1 cell line (AID 743080; calls by dose curve;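 also: BG1 cells stimulated with 17beta-estradiol alongside compound; series mostly up to about 70 µM; nearly all actives have a fitted effect of over 25% in size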)
Outline: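 Luminescence from a 4×ERE-luciferase reporter in BG1-Luc-4E2 cells served as read-out. Cells, pre-cultured 5 days in stripped-serum phenol-red-free medium, were exposed to compound with 17beta-estradiol co-stimulation for 21.5 h at 37 C.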

Measured: Potency

Chain of Estrogen receptor (Homo sapiens) (P03372 whole entry, looked up): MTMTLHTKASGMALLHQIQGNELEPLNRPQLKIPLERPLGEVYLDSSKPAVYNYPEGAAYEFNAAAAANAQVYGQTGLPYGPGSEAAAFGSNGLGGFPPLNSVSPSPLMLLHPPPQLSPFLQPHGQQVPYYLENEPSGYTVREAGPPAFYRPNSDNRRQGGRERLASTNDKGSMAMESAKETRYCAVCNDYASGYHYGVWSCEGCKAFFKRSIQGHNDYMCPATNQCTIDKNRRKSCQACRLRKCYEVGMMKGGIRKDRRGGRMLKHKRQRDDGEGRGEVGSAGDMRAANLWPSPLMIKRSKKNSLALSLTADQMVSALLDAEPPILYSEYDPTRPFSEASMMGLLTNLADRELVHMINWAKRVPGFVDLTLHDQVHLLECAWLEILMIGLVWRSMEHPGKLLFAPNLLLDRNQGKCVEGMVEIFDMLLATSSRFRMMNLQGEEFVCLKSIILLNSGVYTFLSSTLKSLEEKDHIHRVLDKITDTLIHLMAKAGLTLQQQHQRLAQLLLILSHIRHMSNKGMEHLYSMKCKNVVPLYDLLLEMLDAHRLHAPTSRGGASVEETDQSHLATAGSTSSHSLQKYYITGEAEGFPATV
Chain of Aromatase (Homo sapiens) (P11511 whole entry, looked up): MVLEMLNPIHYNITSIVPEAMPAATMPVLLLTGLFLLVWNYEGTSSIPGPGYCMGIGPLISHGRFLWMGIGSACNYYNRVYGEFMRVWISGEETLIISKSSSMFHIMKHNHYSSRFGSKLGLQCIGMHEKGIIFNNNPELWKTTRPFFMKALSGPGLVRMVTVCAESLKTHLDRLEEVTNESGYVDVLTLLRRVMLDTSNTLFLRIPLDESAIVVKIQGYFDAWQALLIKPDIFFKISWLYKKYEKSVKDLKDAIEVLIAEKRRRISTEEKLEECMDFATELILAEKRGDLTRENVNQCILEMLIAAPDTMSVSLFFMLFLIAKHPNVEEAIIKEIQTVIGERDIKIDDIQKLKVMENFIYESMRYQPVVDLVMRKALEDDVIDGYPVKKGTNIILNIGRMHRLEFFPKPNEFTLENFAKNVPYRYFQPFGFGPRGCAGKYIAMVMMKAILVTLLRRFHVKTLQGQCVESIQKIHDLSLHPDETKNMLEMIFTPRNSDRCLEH

C[C@]12C=CC(=O)C=C1[C@@H](F)C[C@@H]1[C@@H]2[C@@H](O)C[C@@]2(C)[C@H]1CC[C@]2(O)C(=O)CO
active: [1] 18.8 µM | [2] 18.8 µM | [3] 23.7 µM and 26.6 µM
not listed: [11] | [12] | [13] | [14] | [15]
inactive: all other assays above

CCOCCOCCOC(C)=O
not listed: [8] | [13] | [14] | [15]
inactive: all other assays above

COCCCOc1cc(C[C@@H](C[C@H](N)[C@@H](O)C[C@H](C(=O)NCC(C)(C)C(N)=O)C(C)C)C(C)C)ccc1OC
not listed: [1] | [7]
inactive: all other assays above

CN(C)c1ccncc1
not listed: [1] | [2] | [3]
inactive: all other assays above

CN1C(CCl)Nc2cc(Cl)c(S(N)(=O)=O)cc2S1(=O)=O (stereo unspecified)
active: [1] 26.6 µM | [3] 29.8 µM
not listed: [2] | [4] | [6] | [11] | [12]
inactive: all other assays above
